Compound activity deposited in PubChem BioAssay by National Center for Advancing Translational Sciences (NCATS).
This is a sample that favours compounds with a hit; in the whole collection about 10% have one here.
NPR1 antag: blocks ANP-stimulated signaling of human Npr1 receptor; P16066; HEK293 hNpr1 GloSensor cGMP, ANP-stimulated luminescence; Potency, µM (top dose mostly 46.3 µM), for inactives: at the top dose activity change, negative = inhibition, most hits filed as inhibitors; 1.6% of 76,000 active; AID 1347048; calls by dose curve; note: % is set by controls: 0 for no effect and ±100 for the full control effect; nearly all actives have a fitted effect of over 60% in size
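Compound pre-incubated 30 min at room temperature on GloSensor-loaded HEK293 cells stably carrying hNpr1 and the pGS-40F cGMP biosensor. Stimulation uses hNppA at 0.1 nM final; luminescence is taken at baseline and 20 min post-agonist.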
3T3 cytotox: kills NIH 3T3 cells; 4.3% of 94,000 active; AID 1345082; NIH 3T3 viability, CellTiter-Glo ATP luminescence, 48-72 h; Potency, µM (titrated, usually from 96.7 µM), for inactives: at the highest dose activity change, negative = cytotoxicity, most hits filed as inhibitors; note: % is set by controls: 0 for no effect and ±100 for the full control effect; nearly all actives have a fitted effect of over 55% in size
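Cytotoxicity is measured as loss of cellular ATP: NIH 3T3 cells (400/well) are exposed to compound for 48 or 72 hr at 37 °C, then CellTiter-Glo luminescence is imaged after 10 min at room temperature.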
HEK cytotox: kills HEK 293 cells. HEK 293 viability, ATP luminescence (CellTiter-Glo), 48-72 h. Potency, µM (top dose mostly 115 µM), without a hit: at the highest dose activity change, negative = cytotoxicity, hits mostly inhibitors. 6.6% of 94,000 active. AID 1345083; note: % is set by controls: 0 for no effect and ±100 for the full control effect; nearly all actives have a fitted effect of over 60% in size
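HEK 293 cells seeded at 250 cells/well were exposed to compound for 48 or 72 hr at 37 degree Celsius. Viability taken as ATP content by CellTiter-Glo luminescence.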
Luciferase inh: Photinus pyralis luciferase inhibition. purified P. pyralis luciferase, luminescence, biochemical. Potency, µM (series often up to 115 µM), actives largely listed as inhibitors. 2.5% of 76,000 active. AID 1347043; note: % is set by controls: 0 for no effect and ±100 for the full control effect; nearly all actives have a fitted effect of over 65% in size
Target sequence (P08659 whole entry, looked up): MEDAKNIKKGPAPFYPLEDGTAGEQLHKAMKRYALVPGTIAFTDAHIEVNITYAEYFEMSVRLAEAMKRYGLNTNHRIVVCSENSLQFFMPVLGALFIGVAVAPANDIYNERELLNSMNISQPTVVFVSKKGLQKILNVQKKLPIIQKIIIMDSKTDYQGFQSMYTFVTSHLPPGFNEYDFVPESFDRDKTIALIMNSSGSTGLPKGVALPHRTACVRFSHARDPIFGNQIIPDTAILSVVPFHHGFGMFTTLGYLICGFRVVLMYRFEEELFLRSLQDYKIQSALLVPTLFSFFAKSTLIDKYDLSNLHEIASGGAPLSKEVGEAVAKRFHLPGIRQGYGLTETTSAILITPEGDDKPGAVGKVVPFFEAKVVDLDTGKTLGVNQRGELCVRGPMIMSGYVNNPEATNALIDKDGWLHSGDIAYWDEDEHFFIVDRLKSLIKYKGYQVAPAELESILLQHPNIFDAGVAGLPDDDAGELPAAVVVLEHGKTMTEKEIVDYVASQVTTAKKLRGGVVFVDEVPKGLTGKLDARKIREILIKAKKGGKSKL
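Biochemical qHTS: compound (6-point titration) added to 10uM D-luciferin plus 10uM ATP in Tris acetate pH 7.5 buffer with Mg, Tween-20 and BSA, then purified enzyme at 10nM; light output imaged.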
GPT2 inhibitor: blocks human glutamate pyruvate transaminase 2; Recombinant GPT2, coupled pyruvate oxidase/HRP Amplex Red fluorescence; Potency, µM (series often up to 57.7 µM), inactives show at the top dose activity change, negative = inhibition, most hits filed as inhibitors; 0.25% of 100,000 active; Q8TD30; AID 1671188; note: % is set by controls: 0 for no effect and ±100 for the full control effect; nearly all actives have a fitted effect of over 60% in size
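Fluorescence read-out: pyruvate from GPT2 turnover coupled to pyruvate oxidase, HRP and Amplex Red (0.2mM ThPP, 0.2U/mL PO and HRP, 50uM Amplex final). Substrates 250uM a-KG, 2mM L-alanine; enzyme 10ng/uL; 30 min RT.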
NPR1 antag cnf: confirmation of human Npr1 natriuretic peptide receptor antagonists. HEK293 hNpr1 cGMP GloSensor luminescence, ANP-stimulated. shares compounds with NPR1 antag. Potency, µM (doses to about 57.6 µM), without a hit: at the highest dose activity change, negative = inhibition, hits mostly inhibitors. 76% of 1,400 active; calls by dose curve; note: nearly all actives have a fitted effect of over 70% in size
Npr2 selectivity: antagonizes human Npr2, subtype selectivity check; shares compounds with NPR1 antag; HEK293 hNpr2 GloSensor cGMP luminescence, CNP-stimulated; Potency, µM (top dose mostly 57.6 µM), without a hit: at the highest dose activity change, negative = inhibition, actives largely listed as inhibitors; 67% of 1,400 active; AID 1347046; calls by dose curve; note: nearly all actives have a fitted effect of over 70% in size
FLuc inh counter: counter-screen for Npr1 antagonists: firefly luciferase inhibitors; shares compounds with NPR1 antag; 0.7% of 1,400 active; Potency, µM (titrated, usually from 57.6 µM), for inactives: top-dose activity change, negative = inhibition, most hits filed as inhibitors; AID 1347047; purified FLuc enzyme, luminescence, Km substrate; note: series mostly up to about 58 µM; 0% is about no effect
GloSensor ctrl: reduces cGMP signal in GloSensor control cells; shares compounds with NPR1 antag; HEK293 GloSensor cGMP, SNP-stimulated, luminescence; Potency, µM (top dose mostly 57.6 µM), without a hit: at the top dose activity change, negative = inhibition, hits mostly inhibitors; 69% of 1,400 active; calls by dose curve; note: % is set by controls: 0 for no effect and ±100 for the full control effect; nearly all actives have a fitted effect of over 70% in size
Active calls of the source: *; i = inactive; ? = inconclusive; nt = no result given; [ ] = remark or other dose. Unless noted, calls come from the whole dose curve; as a rule, active = well fitted curve in the direction sought with a large enough effect; inconclusive = small, poorly fitted or top-dose-only effect, or another doubt; inactive = no such curve, though single readings can be large; an effect the other way counts as inactive or inconclusive. Potency is the fitted concentration of half-maximal effect.

SMILES	NPR1 antag	3T3 cytotox	HEK cytotox	Luciferase inh	GPT2 inhibitor	NPR1 antag cnf	Npr2 selectivity	FLuc inh counter	GloSensor ctrl
Cn1nc(CN2CCOCC2)c2c1CCN(S(=O)(=O)c1cccc(F)c1)C2	nt	-13%	-20%	nt	i	nt	nt	nt	nt
CCOC(=O)C1=CN(CC(=O)Nc2c(C)cc(C)cc2C)S(=O)(=O)N=C1C	11µM*	-19%	?	i	i	24µM*	?	0%	27µM*
COc1ccc(C(=O)N2CCCN(c3cc(-c4ccc(Cl)cc4)[nH]n3)CC2)c(C)c1	3.5µM*	?	50µM*	i	-25%	9.7µM*	11µM*	0%	9.7µM*
COc1ccc(CCC(=O)N2CCC(Cc3nc(-c4ccc(F)cc4)no3)CC2)cc1	5.6µM*	?	?	i	i	4.3µM*	11µM*	0%	11µM*
CC(CCc1ccco1)NC(=O)CN1CCCc2nc(-c3ccccc3)ncc2C1=O (configuration not stated)	?	?	?	i	i	?	?	2%	?
Cc1cc2c(N3CCC(NCc4noc(C5CCC5)n4)CC3)ncnc2s1	2µM*	?	?	i	-1%	1.5µM*	3.1µM*	2%	1.7µM*
NC(=O)COc1ccccc1OC[C@@H]1CCCN2CCCC[C@H]12	5%	-4%	-9%	i	i	nt	nt	nt	nt
O=C(C1CCCCC1)N1CCN(C2CCN(Cc3cccnc3)C2=O)CC1 (configuration not stated)	-10%	-32%	-13%	i	i	nt	nt	nt	nt
COc1ccc2ccc(OCc3nc(C(=O)N4CCCNC(=O)C4)co3)cc2c1	?	?	?	?	0%	nt	nt	nt	nt
O=C(NCc1ccc(F)c(Cl)c1)c1cc2n(n1)CC(c1ccc(Cl)cc1)OC2 (configuration not stated)	?	?	35µM*	i	-16%	?	-28%	3%	?
O=c1c2c3c(nn2ccn1Cc1ccc(Cl)cc1)CCCC3	-15%	?	?	i	i	nt	nt	nt	nt
Cc1nn(C)c(C)c1C(C)NC(=O)c1ccc(CC2CCN(C(=O)C3CC3)CC2)cc1 (configuration not stated)	11µM*	?	?	i	i	17µM*	17µM*	8%	15µM*
CC(=O)Nc1ccc(S(=O)(=O)N[C@H]2CO[C@H]3[C@@H]2OC[C@H]3OC(=O)Nc2ccc(Oc3ccccc3)cc2)cc1	11µM*	?	?	i	?	12µM*	17µM*	?	12µM*
COc1ccc(C(=O)Nc2ccc(-c3noc([C@@H]4CCCN4CCCc4ccccc4)n3)cn2)cc1	13µM*	?	16µM*	i	1%	17µM*	19µM*	-24%	14µM*
O=C1NCc2ccccc2CC12CCCN2Cc1ccc(Br)cc1 (configuration not stated)	nt	?	?	nt	i	-21%	-25%	2%	2%
Cc1ccc(CNC(=O)CN2C(=O)C(c3ccccc3)=NC23CCCCC3)cc1	-6%	?	?	i	0%	nt	nt	nt	nt
CN(C)C(=O)N1CCC(C(=O)N2CCC3(CC2)CC(=O)Nc2ccccc2O3)CC1	nt	2%	-1%	nt	i	nt	nt	nt	nt
CC(C)c1noc(-c2cn(C3CCN(C(=O)c4ccc(F)cc4Cl)C3)nn2)n1 (configuration not stated)	?	?	?	i	i	15µM*	15µM*	3%	14µM*
COc1ccc(C2Cn3nnc(C(=O)NC4CCCCCCC4)c3CO2)cc1 (configuration not stated)	?	?	?	i	-8%	?	?	-1%	19µM*
Cc1ccc(C(=O)NC2CCN(C(=O)c3ccc(-c4ncccc4C#N)cc3)CC2)cc1	nt	-27%	?	nt	i	nt	nt	nt	nt
COc1ccc(C2Cn3nnc(C(=O)N4CCN(C(=O)c5ccc(F)cc5)CC4)c3CO2)cc1 (configuration not stated)	?	-12%	?	i	i	22µM*	?	-1%	22µM*
Cc1nn2c(c1-c1ccccc1Oc1ccccc1)N(Cc1cccc(C#N)c1)CCC2	3.2µM*	8.9µM*	8.9µM*	i	2%[88.5 µM]	2.2µM*	4.4µM*	-3%[86.2 µM]	1.8µM*
Cc1ccccc1-c1[nH]nc2ncc(-c3cccnc3)nc12	-5%[70.6 µM]	?	?	i	?	nt	nt	nt	nt
CO[C@H]1C(=O)N(C2CCN(C(=O)Cc3cccc(F)c3)CC2)[C@H]1c1ccncc1	nt	-21%	-9%	nt	-40%	nt	nt	nt	nt
O=C(c1ccc(Cl)cc1Cl)N1CCN(c2cc(-c3cccs3)[nH]n2)CC1	10µM*	8.9µM*	45µM*	i	-6%	24µM*	19µM*	1%	22µM*
COc1ccc(CN2C[C@@H]3C[C@H]2C(=O)N(Cc2ccccn2)c2ccccc2O3)cc1	-15%[70.6 µM]	?	?	i	4%[88.5 µM]	nt	nt	nt	nt
O=C(NCc1cccnc1)c1cnc2n[nH]c(-c3ccccc3)c2n1	nt	nt	nt	nt	nt	25µM*	13µM*	0%[86.2 µM]	10%[86.2 µM]
N#Cc1ccc(C(=O)N2CCN(c3cc(-c4ccc(Cl)cc4)[nH]n3)CC2)cc1	6.3µM*	?	?	i	i	9.7µM*	11µM*	4%	6.9µM*
COc1ccc(C2=NOC3(CCN([S+](=O)([O-])c4cccc(OC)c4)C3)C2)cc1 (configuration not stated)	13µM*	?	28µM*	i	4%	24µM*	27µM*	0%	24µM*
COc1ccc(CC(=O)N2CCC(Cc3nc(-c4ccccc4)no3)CC2)cc1Cl	13µM*	35µM*	?	i	i	24µM*	27µM*	2%	24µM*
